Six1-Eya2 inh = Six1/Eya2 interaction inhibition; Q15475+O00167; AlphaScreen GST-Six1/His-Eya2 binding, biochemical; stronger effect = lower value; activity change, % (test concentration not listed); actives 0.56% (n = 360,000); AID 651725; in the data active = activity change below about -65%; inconclusive = mostly about -30% to -63%; also: % is scaled to controls: 0 for no effect and ±100 for the full control effect
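GST-Six1 + His-Eya2 (5X stock: 250/500 nM); Tris pH 8.0, 300 mM NaCl, 0.05% BSA, 0.02% Tween 20; GSH donor/Ni acceptor beads; 1 h 37 °C dark; AlphaScreen readout.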
MBNL1-CUG inh = blocks human MBNL1 binding to CUG repeat RNA | TR-FRET MBNL1-His/biotin-(CUG)12 binding, 665/545 ratio | Potency, µM (series often up to 57.5 µM), inactives show at the top dose activity change, negative = inhibition, most hits filed as inhibitors | actives 0.036% (n = 280,000) | AID 2675; active = well fitted inhibition curve with a large enough effect in the signal ratio, with a control signal flat, not every such curve was filed as active; inconclusive = small, poorly fitted or top-dose-only effect, or effect the other way, or a change in a side signal; inactive = no such curve, though single readings can be large or run the other way; the % refers to the signal ratio; also: potency is read from the fitted curve at half-maximal effect; % is scaled to controls: 0 for no effect and ±100 for the full control effect
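TR-FRET readout: Ex 340 nm, 665/545 nm emission ratio, normalized to buffer-only (basal) and MBNL1-(CUG)12 controls. Complex of MBNL1-His with Biotin-(CUG)12, compounds 92 nM–58 uM, incubated 60 min at room temperature.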
CtBP-E1A inh = CtBP/E1A binding inhibition; actives 0.49% (n = 340,000); AlphaScreen GST-E1A/His-CtBP binding, 1536-well; stronger effect = lower value; activity change, % (test concentration not listed); AID 651724; in the data active = activity change below about -65%; inconclusive = mostly about -30% to -63%; also: % is scaled to controls: 0 for no effect and ±100 for the full control effect
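In 5 uL wells, 23 nL compound meets equimolar GST-E1A and His-CtBP (5X stock 125 nM each) for 2 h, 37 °C. Beads (5X, 50 ug/mL) then 1 h, 37 °C, dark.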
Gal4-VP16 FLuc = counter-screen for ROR gamma inhibitors: Gal4-VP16 reporter; Drosophila S2 Gal4-VP16 UAS-luciferase, luminescence, 20 h; actives 3.5% (n = 310,000); Potency, µM (doses to about 53.6 µM), for the others: at the highest dose activity, negative = inhibition, usual class: inhibitors;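 also: Gal4-VP16 expression switched on by copper sulfate through the metallothionein promoter; potency is read from the fitted curve at half-maximal effect; % is scaled to controls: 0 for no effect and ±100 for the full control effect; nearly all actives have a fitted effect of over 50% in size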
RORgamma inh = inhibitors of mouse ROR gamma transcriptional activity | P51450 | Drosophila S2 Gal4-RORgamma UAS-luciferase reporter, 20 h | Potency, µM (titrated, usually from 53.6 µM), inactives show at the highest dose activity change, negative = inhibition, hits mostly inhibitors | actives 5.4% (n = 310,000); also: potency is read from the fitted curve at half-maximal effect; % is scaled to controls: 0 for no effect and ±100 for the full control effect; nearly all actives have a fitted effect of over 60% in size
Target sequence (P51450 whole entry, looked up, the tested form may be a part): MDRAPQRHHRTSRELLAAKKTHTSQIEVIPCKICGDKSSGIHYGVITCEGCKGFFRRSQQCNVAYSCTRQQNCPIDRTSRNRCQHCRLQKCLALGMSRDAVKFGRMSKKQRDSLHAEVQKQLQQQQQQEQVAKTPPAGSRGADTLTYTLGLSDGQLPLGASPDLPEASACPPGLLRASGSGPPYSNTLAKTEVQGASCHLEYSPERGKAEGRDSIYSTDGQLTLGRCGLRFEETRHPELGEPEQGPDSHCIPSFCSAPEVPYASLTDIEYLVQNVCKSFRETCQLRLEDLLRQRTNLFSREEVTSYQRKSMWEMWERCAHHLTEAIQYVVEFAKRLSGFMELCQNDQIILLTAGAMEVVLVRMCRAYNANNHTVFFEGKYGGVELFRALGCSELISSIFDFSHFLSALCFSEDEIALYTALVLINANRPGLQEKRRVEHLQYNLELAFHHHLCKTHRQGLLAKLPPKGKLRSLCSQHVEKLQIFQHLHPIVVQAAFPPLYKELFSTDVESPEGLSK
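Luciferase reporter read in Schneider cells carrying Gal4-RORγ (mouse) and UAS-Photinus luciferase; cells given compound 1 h before 700 uM copper sulfate induction, then incubated 20 h at ambient temperature.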
CBFb-RUNX1 inh = CBF-beta/RUNX1 interaction disruption | Q01196+Q13951 | AlphaScreen CBFb-His/RUNX1-biotin binding, biochemical | Potency, µM (top dose mostly 59.8 µM), for inactives: at the highest dose activity, negative = inhibition, actives largely listed as inhibitors | 230,000 tested, under 10 active | AID 1477; also: % of control where 0% means no effect
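CBF-beta (His) and RUNX1 (biotin), 30 nM each; 20 min preassociation; + compound, 15 min; + beads 50 ng each (Ni, streptavidin), 90 min; RT; AlphaScreen read.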
Numbers without * were called inactive; ? = inconclusive; / = not tested or not shown; [ ] = another dose, or the depositor's remark. A selection: hits, their analogues and other compounds. The true share with any hit is near 5.5%. Unless noted, calls follow the shape of the dose curve; as a rule, active = well fitted curve in the direction sought with a large enough effect; inconclusive = small, poorly fitted or top-dose-only effect, or another doubt; inactive = no such curve, though single readings can be large; an effect the other way counts as inactive or inconclusive.

SMILES | Six1-Eya2 inh | MBNL1-CUG inh | CtBP-E1A inh | Gal4-VP16 FLuc | RORgamma inh | CBFb-RUNX1 inh
Cc1ccc(NC(=S)NCCc2ccccc2)nc1 | -12 | 4% | -4 | 5µM* | 0.5µM* | 8%
CCOC(=O)c1sc(NC(=O)CSc2nc3ccccc3o2)c(C(=O)OCC)c1C | 7 | -3% | 2 | 2µM* | 3.2µM* | -7%
Cc1csc(NC(=O)c2cc[n+]([O-])cc2)n1 | -13 | 12% | / | -22% | 14% | 5%
O=C(Cc1csc(Nc2nc(=S)[nH]c3ccccc23)n1)NCc1ccccc1Cl | 0 | -5% | 1 | -5% | 6% | -5%
O=C(C=Cc1ccccc1)c1c[nH]c2ccccc2c1=O | -7 | / | -23 | / | / | /
COc1cccc(/C=N/Nc2snc(SC)c2C#N)c1O | ? | -17%[11.5 µM] | -76* | ? | ? | ?
CCCCn1c(SCc2ccc(C(=O)OC)o2)nc2cc(S(N)(=O)=O)ccc21 | -3 | -3% | 2 | 10µM* | -16% | -14%
CSc1cnn(Cc2ccccc2)c(=O)c1SCc1ccccc1 | 8 | ? | -18 | 2.5µM* | 0.56µM* | -1%
COc1ccc(CCC(C)NCc2ccc(F)cc2)cc1 (stereo unspecified) | 9 | -3% | / | -2% | -24% | /
NC(=O)c1sc2nc3c(c(-c4ccco4)c2c1N)CCC3 | -71* | ? | -7 | 10% | 5% | 3%
CCNc1nc(C23CC4CC(CC(C4)C2)C3)cs1 | -10 | 3% | -29 | ? | 10µM* | -4%
COc1cc(OC)c2c(=O)c(O)c(-c3ccc(OC)c(OC)c3)oc2c1 | / | / | / | ? | 2.8µM* | /
Cc1nc2[nH]c(=S)[nH]c2cc1Br | 3 | 10% | 5 | -3% | 11µM* | 0%
CC1(C)CC(C)(c2ccc(O)cc2O)N(c2ccc3ccccc3c2)C(=S)N1 (stereo unspecified) | -27 | 16% | -17 | ? | 7.9µM* | -19%
O=C(CNCc1ccccc1)Nc1cccc(Cl)c1Cl | 5 | -4% | 0 | 6% | 5% | /
COc1ccc(/C=C/C(=O)NC(=S)Nc2ccccn2)cc1 | 2 | 11% | / | -28% | ? | /
O=C1C=CC2(OCCCO2)C(Br)=C1 | / | / | / | -7%[10 µM] | -12%[10 µM] | 17%[13.1 µM]
O=C(N/N=C/c1ccc2c(c1)OCO2)c1sc2cc(Cl)ccc2c1Cl | 14 | / | 6 | -8% | -26%[10 µM] | 4%
O=C(Oc1cccc2cccnc12)c1ccc2c(c1)OCCO2 | ? | -12% | ? | 2µM* | 1.6µM* | -18%
C/C(Cn1nnc([N+](=O)[O-])n1)=N\NC(=O)c1ccccc1O | -6 | / | -13 | ? | 5.6µM* | 4%
CC/C(=N\NC(=O)c1c(-c2ccccc2)noc1C)c1ccc(C)o1 | -3 | -2% | 0 | -11% | ? | 6%
CC(C)(C)OC(=O)C[C@@H]1C/C=C\C[C@H](CC(=O)N(CCO)Cc2ccccc2)C(=O)N2CCC[C@H]2COC1=O | 2 | / | -12 | / | / | /
COc1ccc(NC(=O)c2cc3cccc(OC)c3oc2=Nc2ccc(C(=O)O)cc2)cc1OC | 4 | 10% | -2 | ? | 0.45µM* | -5%
CC(=O)c1ccc(OCC(=O)N2CCCC2c2ccc3c(c2)OCCCO3)cc1 (stereo unspecified) | -4 | / | -2 | / | / | /
COc1ccc(C)cc1NC(=O)CNC(c1ccccc1)c1ccccc1 | 3 | -6% | 4 | -3% | 30% | /
CC(NCc1ccc(-c2ccccc2)cc1)C(O)c1ccccc1 (stereo unspecified) | -1 | -1% | 0 | 2.8µM* | ? | -3%
Cc1cc(C)cc(C(=O)NCC(=O)OCN2C(=O)c3ccccc3C2=O)c1 | 0 | / | 3 | / | / | /

Screening results as filed in PubChem.
